Laboratory results taken from the antibiotic and cytotoxicity screens of Wong et al. (2023).
Screen size: about 39,000 compounds; about 3,300 (8.5%) were called active. The full list was thinned out, with actives kept by preference.

Tested on: HepG2
Assay: cytotoxicity call (relative viability < 0.9)
Conditions: 10 µM

Row | SMILES | cytotoxicity call
1 | C[C@H](CO)N1C[C@H](C)[C@@H](CN(C)C(=O)NC2CCCCC2)Oc2ccc(NC(=O)Nc3ccc(C(F)(F)F)cc3)cc2CC1=O | inactive
2 | C[C@H](CO)N1C[C@H](C)[C@H](CN(C)Cc2ccc3c(c2)OCO3)OCCCC[C@H](C)Oc2ccc(NC(=O)C3CCCCC3)cc2C1=O | inactive
3 | CO[C@H]1CN(C)C(=O)c2ccc(NS(C)(=O)=O)cc2OC[C@@H](C)N(C(=O)C2CCOCC2)C[C@@H]1C | inactive
4 | C=CCNS(=O)(=O)c1cccc2nonc12 | inactive
5 | COc1ccc(NC(=O)Nc2ccc3c(c2)CC(=O)N([C@H](C)CO)C[C@H](C)[C@@H](CN(C)Cc2ccc(C(=O)Nc4ccccc4N)cc2)O3)cc1 | inactive
6 | CCC(=O)OCC(=O)C1(OC(=O)CC)C(C)CC2C3CCC4=CC(=O)C=CC4(C)C3(Cl)C(O)CC21C (configuration not stated) | inactive
7 | O=C(COc1ccccc1)N1CCNC1=O | inactive
8 | Cc1ccnc([C@@H](N)C2CC2)c1 | inactive
9 | COc1ccc(NC(=O)Nc2ccc3c(c2)C(=O)N([C@@H](C)CO)C[C@H](C)[C@H](CN(C)C(=O)Nc2ccc4c(c2)OCO4)OCCCC[C@H](C)O3)cc1 | inactive
10 | CCO[C@@H]1OC(C(=O)N2CCCCCCC2)=C[C@H](c2coc3ccccc3c2=O)[C@H]1CCCOC(=O)NCCCCCC(=O)NO | inactive
11 | C[C@H](CO)N1C[C@H](C)[C@@H](CN(C)S(=O)(=O)c2cccs2)Oc2c(NC(=O)CCCN(C)C)cccc2C1=O | inactive
12 | C[C@@H]1CN([C@@H](C)CO)C(=O)c2cc(NS(=O)(=O)c3cccs3)ccc2O[C@@H](C)CCCCO[C@@H]1CN(C)CC1CCCCC1 | inactive
13 | CN1CCN(C(=O)C[C@H]2CC[C@@H]3[C@@H](COc4ccc(NC(=O)c5cscn5)cc4C(=O)N3C)O2)CC1 | inactive
14 | CC(C)CC#Cc1cnc2c(c1)C(=O)N([C@@H](C)CO)C[C@@H](C)[C@@H](CN(C)C(=O)c1ccc3c(c1)OCO3)O2 | inactive
15 | C[C@H](CO)N1C[C@H](C)[C@@H](CN(C)C(=O)NC2CCCCC2)OCCCC[C@H](C)Oc2ccc(NC(=O)c3ccccc3)cc2C1=O | active
16 | C[C@@H]1CCCCO[C@@H](CN(C)Cc2ccc(C(F)(F)F)cc2)[C@H](C)CN([C@H](C)CO)C(=O)c2cc(N(C)C)ccc2O1 | inactive
17 | CC(C)c1ccccc1OC[C@@H](O)CN | inactive
18 | Cc1ccc(S(=O)(=O)Nc2ccc3c(c2)C(=O)N([C@H](C)CO)C[C@H](C)[C@H](CN(C)C(=O)CCC(F)(F)F)OCCCC[C@H](C)O3)cc1 | inactive
19 | COc1cccc(CN(C)C[C@@H]2OCc3ccccc3-c3c(n(C)c4ccccc34)C(=O)N([C@H](C)CO)C[C@@H]2C)c1 | inactive
20 | CCOC(=O)C1CCN(C)CC1 | inactive
21 | CO[C@@H](CN(C)S(=O)(=O)c1cccc(Cl)c1)[C@H](C)CN([C@@H](C)CO)S(=O)(=O)c1ccc(Cl)cc1 | inactive
22 | Cc1ccc(S(=O)(=O)Nc2ccc3c(c2)C(=O)N([C@@H](C)CO)C[C@H](C)[C@@H](CN(C)C(=O)Cc2ccccc2)OCCCC[C@@H](C)O3)cc1 | active
23 | C[C@@H]1CN([C@@H](C)CO)C(=O)Cc2cc(NS(=O)(=O)c3ccc(Cl)cc3)ccc2O[C@H]1CN(C)Cc1ccc(C(F)(F)F)cc1 | inactive

Row | SMILES | cytotoxicity call
24 | CO[C@H]1O[C@H](COC(=O)NCCCCCC(=O)NO)[C@H](OC(=O)Nc2ccccc2)[C@H](OC(=O)Nc2ccccc2)[C@H]1OC(=O)Nc1ccccc1 | inactive
25 | C[C@@H]1CN([C@@H](C)CO)C(=O)c2c(c3ccccc3n2C)-c2ccccc2CO[C@H]1CN(C)S(=O)(=O)c1ccc(C(F)(F)F)cc1 | inactive
26 | CCCNC(=O)N1C[C@]2(CCN(CC2)S(=O)(=O)c2ccc(cc2)OC)c2c(n(c3cc(ccc23)OC)C)[C@H]1CO | inactive
27 | C[C@@H]1CCCCO[C@@H](CN(C)C(=O)CCCN(C)C)[C@H](C)CN([C@H](C)CO)C(=O)c2cc(NC(=O)Nc3cccc4ccccc34)ccc2O1 | inactive
28 | C[C@H](CO)N1C[C@H](C)[C@H](CN(C)Cc2ccc(-c3ccccc3)cc2)Oc2ccc(NC(=O)Cc3cn(C)c4ccccc34)cc2C1=O | active
29 | C[C@H](CO)N1C[C@H](C)[C@H](CN(C)CC2CCCCC2)OCCCC[C@H](C)Oc2ccc(NS(=O)(=O)c3ccc(F)cc3)cc2C1=O | active
30 | C[C@@H]1CCCCO[C@H](CN(C)Cc2ccccc2)[C@@H](C)CN([C@@H](C)CO)C(=O)c2cc(NC(=O)Nc3cccc4ccccc34)ccc2O1 | active
31 | CC(C)(CO)c1cc2cc(NC(=O)C3(c4ccc5c(c4)OC(F)(F)O5)CC3)c(F)cc2n1C[C@@H](O)CO | inactive
32 | O=C(O)CCN1C(=O)NC2(CCCC2)C1=O | inactive
33 | CC(=O)Nc1ccc(C(=O)NN)cc1 | inactive
34 | C=CC(=O)N1CC[C@@H](Oc2nc(Nc3ccc(N4CCC(N5CCN(C)CC5)CC4)cc3)c(C(N)=O)nc2CC)C1 | active
35 | CN(C)Cc1cn(CC[C@@H]2CC[C@H](N)[C@@H](CO)O2)nn1 | inactive
36 | COc1cc2nccc(Oc3ccc(NC(=O)C4(C(=O)Nc5ccc(F)cc5)CC4)cc3)c2cc1OC | inactive
37 | C[C@H]1CN([C@@H](C)CO)C(=O)c2cccc(NC(=O)c3cnccn3)c2O[C@H]1CN(C)C(=O)Nc1ccc2c(c1)OCO2 | inactive
38 | COc1ccc(CN(C)C[C@H]2Oc3ccc(NC(=O)Nc4ccc(C(F)(F)F)cc4)cc3C(=O)N([C@H](C)CO)C[C@@H]2C)cc1 | inactive
39 | C[C@@H]1CN([C@H](C)CO)C(=O)c2cc(NS(C)(=O)=O)ccc2O[C@@H](C)CCCCO[C@H]1CN(C)Cc1ccc(Cl)c(Cl)c1 | active
40 | COc1ccc(NC(=O)N(C)C[C@H]2Oc3ccc(NC(=O)Nc4ccc(C(F)(F)F)cc4)cc3CC(=O)N([C@@H](C)CO)C[C@@H]2C)cc1 | inactive
41 | C[C@@H]1CCCCO[C@@H](CN(C)C(=O)Nc2cccc3ccccc23)[C@H](C)CN([C@@H](C)CO)C(=O)c2cc(NS(=O)(=O)c3cccs3)ccc2O1 | inactive
42 | C[C@@H]1CN([C@@H](C)CO)C(=O)c2cc(C#C[C@@H](C)O)cnc2O[C@H]1CN(C)C(=O)CN1CCOCC1 | inactive
43 | C[C@H]1CN([C@@H](C)CO)S(=O)(=O)c2ccc(C3=CCCCC3)cc2O[C@@H]1CN(C)S(=O)(=O)c1cn(C)cn1 | inactive
44 | COc1cccc(S(=O)(=O)N[C@@H]2CC[C@H](CCn3cc(-c4ccccc4OC)nn3)O[C@@H]2CO)c1 | inactive
45 | O=C(C[C@@H]1CC[C@@H]2[C@H](COC[C@@H](O)CN2C(=O)Nc2ccc(Cl)c(Cl)c2)O1)NCc1ccncc1 | active
46 | O=C(Nc1ccno1)N1CCOCC1 | inactive

Row | SMILES | cytotoxicity call
47 | C[C@H]1CN([C@@H](C)CO)C(=O)Cc2cc(NC(=O)Nc3ccc4c(c3)OCO4)ccc2O[C@@H]1CN(C)Cc1ccc(Cl)c(Cl)c1 | inactive
48 | COCCOC(=O)N1C(=O)[C@@]2(c3cc(C#CCNC(N)=O)ccc31)[C@H](C(=O)N1CCCCCCC1)[C@H]1C(=O)O[C@H](c3ccccc3)[C@H](c3ccccc3)N1[C@@H]2c1ccccc1OCCO | inactive
49 | C[C@H](CO)N1C[C@H](C)[C@H](CN(C)C(=O)Nc2ccc3c(c2)OCO3)Oc2c(NC(=O)C3CCOCC3)cccc2C1=O | inactive
50 | Cc1ccc(S(=O)(=O)Nc2ccc3c(c2)C(=O)N([C@@H](C)CO)C[C@@H](C)[C@@H](CN(C)Cc2ccccc2)OCCCC[C@H](C)O3)cc1 | inactive
51 | C[N+](C)(C)CCCCNC(=O)[C@H]1C[C@H]2C(=O)N[C@@H](CCCC[N+](C)(C)C)C(=O)N2[C@H]1c1cccc(OCCO)c1 | inactive
52 | Cc1noc(C)c1NC(=O)N(C)C[C@H]1OCCCC[C@@H](C)Oc2ccc(NC(=O)NC3CCCCC3)cc2C(=O)N([C@H](C)CO)C[C@@H]1C | active
53 | Cc1noc(C)c1S(=O)(=O)N(C)C[C@@H]1OCCCC[C@@H](C)Oc2ccc(N(C)C)cc2C(=O)N([C@H](C)CO)C[C@H]1C | inactive
54 | C[C@@H]1CCCCO[C@@H](CN(C)C(=O)NC2CCCCC2)[C@H](C)CN([C@H](C)CO)C(=O)c2cc(NS(=O)(=O)c3ccccc3)ccc2O1 | inactive
55 | CC1=C(C(=O)OCCN(Cc2ccccc2)c2ccccc2)[C@H](c2cccc([N+](=O)[O-])c2)C(P2(=O)OCC(C)(C)CO2)=C(C)N1 | inactive
56 | C[C@@H]1CN([C@H](C)CO)C(=O)c2cc(NC(=O)C3CCCCC3)ccc2O[C@@H](C)CCCCO[C@H]1CN(C)C(=O)Nc1ccc2c(c1)OCO2 | inactive
57 | CC(C)NC(=O)N(C)C[C@H]1Oc2ccc(NC(=O)CCCN(C)C)cc2CC(=O)N([C@@H](C)CO)C[C@@H]1C | inactive
58 | CO[C@H]1CN(C)C(=O)c2cc(NC(=O)CC(F)(F)F)ccc2OC[C@@H](C)N(S(=O)(=O)c2cn(C)cn2)C[C@@H]1C | inactive
59 | Cc1ccc(S(=O)(=O)Nc2ccc3c(c2)C(=O)N([C@H](C)CO)C[C@@H](C)[C@@H](CN(C)Cc2ccc(Oc4ccccc4)cc2)O3)cc1 | active
60 | O=C(C[C@@H]1CC[C@H]2[C@@H](COC[C@@H](O)CN2C(=O)c2ccccc2F)O1)N1CCN(c2ccccc2)CC1 | inactive
61 | Cc1ccc(S(=O)(=O)Nc2ccc3c(c2)C(=O)N([C@@H](C)CO)C[C@H](C)[C@@H](CN(C)Cc2ccc(C(F)(F)F)cc2)OCCCC[C@H](C)O3)cc1 | active
62 | C[C@@H]1CN([C@H](C)CO)C(=O)c2cccc(NC(=O)Nc3ccc(C(F)(F)F)cc3)c2O[C@H]1CN(C)C(=O)Nc1cccc2ccccc12 | active
63 | O=C(C[C@H]1C=C[C@@H](NS(=O)(=O)c2ccccc2F)[C@H](CO)O1)NCCCN1CCOCC1 | inactive
64 | Cc1ccc(S(=O)(=O)Nc2ccc3c(c2)CC(=O)N([C@H](C)CO)C[C@@H](C)[C@H](CN(C)Cc2ccncc2)O3)cc1 | inactive
65 | C[C@@H]1CCCCO[C@@H](CN(C)Cc2ccccc2)[C@H](C)CN([C@H](C)CO)C(=O)c2cc(NC(=O)Nc3ccc(C(F)(F)F)cc3)ccc2O1 | active
66 | C[C@H]1CN([C@@H](C)CO)C(=O)Cc2cc(NS(=O)(=O)c3ccccc3)ccc2O[C@@H]1CN(C)Cc1ccc(-c2ccccc2)cc1 | inactive
67 | C[C@@H]1CN([C@H](C)CO)C(=O)Cc2cc(NC(=O)Nc3ccc4c(c3)OCO4)ccc2O[C@H]1CN(C)Cc1ccc(Cl)c(Cl)c1 | inactive
